Assay [1] addresses Sphingosine kinase 1 (Homo sapiens) (UniProt Q9NYA1). The following applies: at 1 µM.
The target of assay [2] is T1, Sphingosine kinase 2 (Homo sapiens) (UniProt Q9NRA0).
T1 sequence (whole entry): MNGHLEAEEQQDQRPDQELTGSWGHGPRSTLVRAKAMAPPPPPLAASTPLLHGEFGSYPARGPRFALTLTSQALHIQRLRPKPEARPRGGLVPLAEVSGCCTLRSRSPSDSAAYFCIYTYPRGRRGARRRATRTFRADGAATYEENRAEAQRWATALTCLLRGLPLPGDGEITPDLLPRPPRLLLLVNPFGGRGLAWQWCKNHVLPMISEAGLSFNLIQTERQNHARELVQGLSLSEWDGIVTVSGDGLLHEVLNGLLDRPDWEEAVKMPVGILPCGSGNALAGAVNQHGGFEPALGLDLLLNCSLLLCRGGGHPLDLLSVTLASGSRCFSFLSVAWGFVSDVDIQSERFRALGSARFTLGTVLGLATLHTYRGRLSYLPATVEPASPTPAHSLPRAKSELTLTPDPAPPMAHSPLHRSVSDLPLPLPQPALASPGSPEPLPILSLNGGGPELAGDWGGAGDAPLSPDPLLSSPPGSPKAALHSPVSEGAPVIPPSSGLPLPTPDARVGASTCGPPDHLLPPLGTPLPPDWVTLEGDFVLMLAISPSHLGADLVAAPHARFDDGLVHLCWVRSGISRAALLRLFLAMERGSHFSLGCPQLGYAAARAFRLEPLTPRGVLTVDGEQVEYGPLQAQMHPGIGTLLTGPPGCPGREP
As to conditions: at 0.1 µM.

Assay [3] has as its target T1, Sphingosine kinase 2 (Homo sapiens). The following applies: at 1 µM.
Assay [4] has as its target Casein kinase II subunit alpha (Homo sapiens) (UniProt P68400). As to conditions: at 0.1 µM.
Assay [5] shares this target. The following applies: at 1 µM.
In assay [6] the target is T2, Inhibitor of nuclear factor kappa-B kinase subunit alpha (Homo sapiens) (UniProt O15111).
T2 sequence (whole entry): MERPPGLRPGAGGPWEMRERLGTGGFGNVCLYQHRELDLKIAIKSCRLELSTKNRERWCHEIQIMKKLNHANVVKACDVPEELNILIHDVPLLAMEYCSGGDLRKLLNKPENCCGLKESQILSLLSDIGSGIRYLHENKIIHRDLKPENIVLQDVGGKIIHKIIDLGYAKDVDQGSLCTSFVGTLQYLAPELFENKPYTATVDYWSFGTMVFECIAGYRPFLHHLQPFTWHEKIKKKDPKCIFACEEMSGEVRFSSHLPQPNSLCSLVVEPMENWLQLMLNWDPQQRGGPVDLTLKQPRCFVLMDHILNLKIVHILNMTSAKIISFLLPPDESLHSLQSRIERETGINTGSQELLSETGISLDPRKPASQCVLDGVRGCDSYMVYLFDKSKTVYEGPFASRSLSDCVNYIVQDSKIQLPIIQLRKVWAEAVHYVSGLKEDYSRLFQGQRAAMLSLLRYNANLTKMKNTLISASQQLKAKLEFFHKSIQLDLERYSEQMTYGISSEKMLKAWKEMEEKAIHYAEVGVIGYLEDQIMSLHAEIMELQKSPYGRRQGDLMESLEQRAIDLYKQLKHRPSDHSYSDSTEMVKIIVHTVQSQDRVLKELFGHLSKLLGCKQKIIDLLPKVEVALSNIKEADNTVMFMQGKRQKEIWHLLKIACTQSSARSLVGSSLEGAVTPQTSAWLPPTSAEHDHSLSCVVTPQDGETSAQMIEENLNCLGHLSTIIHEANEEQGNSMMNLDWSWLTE
As to conditions: at 0.1 µM.

In assay [7] the target is T2, Inhibitor of nuclear factor kappa-B kinase subunit alpha (Homo sapiens). As to conditions: at 1 µM.
Assay [8] concerns the target T3, Inhibitor of nuclear factor kappa-B kinase subunit beta (Homo sapiens) (UniProt O14920).
T3 sequence (whole entry): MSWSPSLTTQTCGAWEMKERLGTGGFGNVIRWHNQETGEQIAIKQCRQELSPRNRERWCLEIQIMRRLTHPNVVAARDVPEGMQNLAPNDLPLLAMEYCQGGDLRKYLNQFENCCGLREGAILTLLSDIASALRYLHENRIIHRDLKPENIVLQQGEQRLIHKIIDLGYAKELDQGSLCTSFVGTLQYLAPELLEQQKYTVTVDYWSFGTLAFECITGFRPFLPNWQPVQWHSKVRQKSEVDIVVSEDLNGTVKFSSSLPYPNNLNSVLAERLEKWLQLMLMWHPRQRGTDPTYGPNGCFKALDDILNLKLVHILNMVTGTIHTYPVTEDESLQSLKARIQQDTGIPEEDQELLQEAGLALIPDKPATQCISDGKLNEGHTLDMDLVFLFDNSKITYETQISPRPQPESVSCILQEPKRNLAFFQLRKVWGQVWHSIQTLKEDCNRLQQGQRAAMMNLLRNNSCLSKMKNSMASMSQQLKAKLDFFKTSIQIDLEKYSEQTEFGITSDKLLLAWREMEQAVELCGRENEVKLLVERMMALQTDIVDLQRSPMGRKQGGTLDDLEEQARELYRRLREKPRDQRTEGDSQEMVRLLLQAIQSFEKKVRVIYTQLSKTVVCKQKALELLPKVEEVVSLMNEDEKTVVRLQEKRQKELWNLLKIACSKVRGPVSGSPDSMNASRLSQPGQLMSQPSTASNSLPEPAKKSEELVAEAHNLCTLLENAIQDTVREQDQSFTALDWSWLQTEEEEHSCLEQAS
The following applies: at 0.1 µM.

The target in assay [9] is T3, Inhibitor of nuclear factor kappa-B kinase subunit beta (Homo sapiens). As to conditions: at 1 µM.
Assay [10] concerns the target T4, Inhibitor of nuclear factor kappa-B kinase subunit epsilon (Homo sapiens) (UniProt Q14164).
T4 sequence (whole entry): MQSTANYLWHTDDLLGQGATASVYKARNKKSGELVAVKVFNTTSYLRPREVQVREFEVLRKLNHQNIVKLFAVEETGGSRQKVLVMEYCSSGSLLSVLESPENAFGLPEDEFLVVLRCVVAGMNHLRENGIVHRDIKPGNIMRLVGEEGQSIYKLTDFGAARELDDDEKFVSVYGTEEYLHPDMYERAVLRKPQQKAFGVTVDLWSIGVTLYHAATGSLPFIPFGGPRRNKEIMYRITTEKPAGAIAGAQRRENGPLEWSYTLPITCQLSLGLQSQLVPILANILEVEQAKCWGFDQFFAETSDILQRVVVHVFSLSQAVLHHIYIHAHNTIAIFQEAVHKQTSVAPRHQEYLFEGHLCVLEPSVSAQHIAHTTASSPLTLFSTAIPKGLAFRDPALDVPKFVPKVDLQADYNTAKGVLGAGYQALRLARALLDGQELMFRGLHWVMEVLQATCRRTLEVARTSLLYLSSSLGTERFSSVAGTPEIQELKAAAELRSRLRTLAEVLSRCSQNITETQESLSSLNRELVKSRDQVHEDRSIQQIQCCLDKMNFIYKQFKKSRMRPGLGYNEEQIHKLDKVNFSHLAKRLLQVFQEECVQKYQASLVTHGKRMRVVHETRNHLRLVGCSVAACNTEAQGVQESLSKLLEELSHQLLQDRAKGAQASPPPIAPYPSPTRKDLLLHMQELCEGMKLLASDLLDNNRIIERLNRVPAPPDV
The following applies: at 0.1 µM.

In assay [11] the target is T4, Inhibitor of nuclear factor kappa-B kinase subunit epsilon (Homo sapiens). As to conditions: at 1 µM.
In assay [12] the target is T5, Serine/threonine-protein kinase Nek1 (Homo sapiens) (UniProt Q96PY6).
T5 sequence (whole entry): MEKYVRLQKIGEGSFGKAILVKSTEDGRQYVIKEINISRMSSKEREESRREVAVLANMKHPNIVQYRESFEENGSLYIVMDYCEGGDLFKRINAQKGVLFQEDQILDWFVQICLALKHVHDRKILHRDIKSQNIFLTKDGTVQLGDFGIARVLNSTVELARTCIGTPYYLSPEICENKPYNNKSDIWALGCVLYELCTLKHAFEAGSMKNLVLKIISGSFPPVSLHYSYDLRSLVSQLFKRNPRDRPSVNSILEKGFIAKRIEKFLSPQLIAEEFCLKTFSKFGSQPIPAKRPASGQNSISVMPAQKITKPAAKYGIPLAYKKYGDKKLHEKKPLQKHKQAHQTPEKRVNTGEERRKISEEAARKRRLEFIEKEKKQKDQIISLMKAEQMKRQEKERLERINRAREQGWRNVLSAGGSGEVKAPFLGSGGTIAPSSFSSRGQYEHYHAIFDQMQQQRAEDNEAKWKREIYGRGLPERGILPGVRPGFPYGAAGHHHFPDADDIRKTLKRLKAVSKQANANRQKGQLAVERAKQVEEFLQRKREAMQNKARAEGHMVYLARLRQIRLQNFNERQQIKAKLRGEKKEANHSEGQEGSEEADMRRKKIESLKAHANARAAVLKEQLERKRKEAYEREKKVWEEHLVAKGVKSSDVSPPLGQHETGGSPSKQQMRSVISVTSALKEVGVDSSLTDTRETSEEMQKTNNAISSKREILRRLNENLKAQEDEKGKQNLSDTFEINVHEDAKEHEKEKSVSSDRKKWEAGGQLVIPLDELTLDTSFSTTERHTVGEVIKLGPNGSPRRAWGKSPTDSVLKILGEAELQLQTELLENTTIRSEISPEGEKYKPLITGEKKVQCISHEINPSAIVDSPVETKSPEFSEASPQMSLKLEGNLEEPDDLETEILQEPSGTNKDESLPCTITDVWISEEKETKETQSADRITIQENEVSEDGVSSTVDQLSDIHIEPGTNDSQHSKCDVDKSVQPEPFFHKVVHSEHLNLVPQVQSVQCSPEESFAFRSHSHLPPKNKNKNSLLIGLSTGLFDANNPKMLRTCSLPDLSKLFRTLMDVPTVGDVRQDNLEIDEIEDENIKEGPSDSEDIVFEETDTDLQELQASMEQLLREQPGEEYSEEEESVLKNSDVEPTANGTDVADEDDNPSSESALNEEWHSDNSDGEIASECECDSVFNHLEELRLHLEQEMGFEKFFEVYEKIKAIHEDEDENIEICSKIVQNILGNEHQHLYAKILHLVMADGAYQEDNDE
The following applies: at 0.1 µM.

Assay [13] addresses T5, Serine/threonine-protein kinase Nek1 (Homo sapiens). As to conditions: at 1 µM.
Assay [14] concerns the target T6, Serine/threonine-protein kinase Nek2 (Homo sapiens) (UniProt P51955).
T6 sequence (whole entry): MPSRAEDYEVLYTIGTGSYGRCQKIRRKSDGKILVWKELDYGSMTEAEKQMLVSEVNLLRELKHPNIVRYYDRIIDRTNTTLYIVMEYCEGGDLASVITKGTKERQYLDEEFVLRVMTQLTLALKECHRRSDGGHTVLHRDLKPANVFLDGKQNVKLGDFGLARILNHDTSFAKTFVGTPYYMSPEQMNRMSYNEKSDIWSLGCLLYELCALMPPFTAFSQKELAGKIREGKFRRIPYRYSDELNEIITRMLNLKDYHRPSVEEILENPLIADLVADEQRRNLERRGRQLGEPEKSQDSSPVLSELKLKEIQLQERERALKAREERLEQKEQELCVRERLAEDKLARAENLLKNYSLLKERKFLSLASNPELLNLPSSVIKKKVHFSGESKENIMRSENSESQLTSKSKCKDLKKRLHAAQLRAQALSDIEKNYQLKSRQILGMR
As to conditions: at 0.1 µM.

Assay [15] has as its target T6, Serine/threonine-protein kinase Nek2 (Homo sapiens). The following applies: at 1 µM.
Assay [16] addresses Serine/threonine-protein kinase Nek6 (Homo sapiens) (UniProt Q9HC98). The following applies: at 0.1 µM.
The target is the same in assay [17]. The following applies: at 1 µM.
Assay [18] has as its target Serine/threonine-protein kinase Nek7 (Homo sapiens) (UniProt Q8TDX7). The following applies: at 0.1 µM.
Assay [19] has the same target. As to conditions: at 1 µM.
For assay [20], the target named is T7, Serine/threonine-protein kinase Nek9 (Homo sapiens) (UniProt Q8TD19).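 Further: reported value is the mean percent inhibition of NEK9.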
T7 sequence (whole entry): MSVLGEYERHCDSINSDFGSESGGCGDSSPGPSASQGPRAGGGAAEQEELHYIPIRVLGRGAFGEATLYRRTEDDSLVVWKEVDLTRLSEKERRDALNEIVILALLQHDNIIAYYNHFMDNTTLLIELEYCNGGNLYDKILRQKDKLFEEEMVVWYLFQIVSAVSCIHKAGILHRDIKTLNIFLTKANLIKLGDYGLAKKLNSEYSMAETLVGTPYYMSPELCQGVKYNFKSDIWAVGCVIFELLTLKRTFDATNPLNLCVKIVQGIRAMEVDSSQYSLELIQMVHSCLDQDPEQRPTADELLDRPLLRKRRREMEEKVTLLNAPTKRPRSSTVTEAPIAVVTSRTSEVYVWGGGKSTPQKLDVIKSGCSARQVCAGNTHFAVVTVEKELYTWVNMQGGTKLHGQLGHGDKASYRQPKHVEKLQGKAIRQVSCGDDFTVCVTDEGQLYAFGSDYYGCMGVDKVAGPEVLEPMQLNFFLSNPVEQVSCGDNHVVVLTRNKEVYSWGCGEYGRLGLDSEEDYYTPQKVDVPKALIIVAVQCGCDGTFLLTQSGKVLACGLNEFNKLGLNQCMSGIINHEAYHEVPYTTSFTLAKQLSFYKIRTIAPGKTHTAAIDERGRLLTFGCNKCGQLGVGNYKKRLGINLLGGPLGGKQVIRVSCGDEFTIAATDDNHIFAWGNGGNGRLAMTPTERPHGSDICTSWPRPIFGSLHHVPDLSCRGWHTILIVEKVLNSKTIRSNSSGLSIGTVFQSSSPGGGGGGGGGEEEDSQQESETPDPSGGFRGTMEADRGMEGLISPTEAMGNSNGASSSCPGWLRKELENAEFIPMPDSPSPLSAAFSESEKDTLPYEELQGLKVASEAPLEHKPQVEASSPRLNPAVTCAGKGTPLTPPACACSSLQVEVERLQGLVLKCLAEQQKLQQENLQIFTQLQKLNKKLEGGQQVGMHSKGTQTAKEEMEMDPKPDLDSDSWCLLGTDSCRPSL
The following applies: at 0.1 µM.

Casein kinase II subunit alpha (Homo sapiens), sequence (P68400 whole entry, looked up): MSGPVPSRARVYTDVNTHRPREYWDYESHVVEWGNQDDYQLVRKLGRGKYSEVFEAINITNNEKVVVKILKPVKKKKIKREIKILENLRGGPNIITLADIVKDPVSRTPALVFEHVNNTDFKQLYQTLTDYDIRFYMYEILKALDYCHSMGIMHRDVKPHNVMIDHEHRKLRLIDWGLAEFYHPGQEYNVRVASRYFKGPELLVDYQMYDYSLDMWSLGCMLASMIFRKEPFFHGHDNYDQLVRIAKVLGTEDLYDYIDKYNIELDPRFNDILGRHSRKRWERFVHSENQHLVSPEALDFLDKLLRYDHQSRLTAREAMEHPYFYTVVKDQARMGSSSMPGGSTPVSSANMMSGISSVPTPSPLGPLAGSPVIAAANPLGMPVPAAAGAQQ
Serine/threonine-protein kinase Nek6 (Homo sapiens), sequence (Q9HC98 whole entry): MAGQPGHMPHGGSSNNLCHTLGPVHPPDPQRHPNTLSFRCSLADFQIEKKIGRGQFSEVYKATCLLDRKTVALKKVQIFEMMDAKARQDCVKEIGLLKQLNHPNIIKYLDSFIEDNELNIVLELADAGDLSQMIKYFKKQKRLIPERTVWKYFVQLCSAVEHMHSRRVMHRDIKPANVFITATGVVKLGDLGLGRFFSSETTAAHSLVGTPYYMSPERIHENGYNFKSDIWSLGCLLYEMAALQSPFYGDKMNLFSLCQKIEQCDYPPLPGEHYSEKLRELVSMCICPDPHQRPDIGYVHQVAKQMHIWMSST
Serine/threonine-protein kinase Nek7 (Homo sapiens), sequence (Q8TDX7 whole entry, looked up): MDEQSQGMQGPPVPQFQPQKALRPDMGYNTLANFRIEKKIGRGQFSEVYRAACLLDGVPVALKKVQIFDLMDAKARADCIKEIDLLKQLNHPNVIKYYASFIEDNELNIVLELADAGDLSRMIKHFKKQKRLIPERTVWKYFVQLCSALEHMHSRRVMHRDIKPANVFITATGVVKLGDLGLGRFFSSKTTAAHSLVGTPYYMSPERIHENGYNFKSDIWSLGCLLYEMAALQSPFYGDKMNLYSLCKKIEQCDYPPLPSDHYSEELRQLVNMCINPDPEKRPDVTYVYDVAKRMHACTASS
Sphingosine kinase 1 (Homo sapiens), sequence (Q9NYA1 whole entry): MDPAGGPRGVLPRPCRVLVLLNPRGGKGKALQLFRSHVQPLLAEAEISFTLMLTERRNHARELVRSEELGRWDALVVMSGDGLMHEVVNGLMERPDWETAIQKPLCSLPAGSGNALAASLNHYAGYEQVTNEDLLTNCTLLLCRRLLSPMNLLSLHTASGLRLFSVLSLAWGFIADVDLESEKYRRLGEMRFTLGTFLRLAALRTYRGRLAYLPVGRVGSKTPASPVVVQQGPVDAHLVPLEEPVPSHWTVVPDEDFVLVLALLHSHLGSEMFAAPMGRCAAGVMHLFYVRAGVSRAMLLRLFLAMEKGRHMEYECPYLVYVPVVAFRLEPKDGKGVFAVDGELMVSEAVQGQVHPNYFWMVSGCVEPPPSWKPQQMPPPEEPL

For orientation: inhibition means the drop in the measured response relative to a control, in per cent. Regarding `COc1cc(/C=N/Nc2ncnc3[nH]ncc23)ccc1O`, the inhibition is -2.47% in [1]; 0.06% in assay [2]; 0.42% in [3]; 8.38% in [4]; 34.8% in [5]; 14.9% in [6]. The inhibition in assay [7] is 62%; in [8] it was 5.05%; in assay [9] it was 13.6%; in assay [10] it was 0.87%; in assay [11], 96.3%; in assay [12] it was 3.25%. The inhibition in assay [13] was 12%; in [14] it was 3.52%; in assay [15], 4.62%; in [16] it was 4.45%; in [17], 5.85%; in assay [18], 4.07%. In addition, the inhibition in [19] was 5.51%; in [20], 0.45%.

(Values after ChEMBL document CHEMBL1961873, “Compounds: GSK PKIS; Assays: Nanosyn kinase panel” (2012).)
